SMILES strings stand for the structures. The whole screen tested about 360,000 compounds, of which about 8,200 (2.3%) were called active. No stated cut-off is given here; in the data, active means inhibition above about 27%; inactive means the rest. What follows is part of a selection rich in actives, with near analogues and random picks from the rest.

Broadly, the inhibition is the change of the read-out against control, counted positive when it falls.

This experiment deals with Fructose-bisphosphate aldolase (Mycobacterium tuberculosis (strain ATCC 25618 / H37Rv)) (UniProt P9WQA3). Kind of experiment: M. tuberculosis aldolase activity blockers – biochemical, fluorescence, strain H37Rv, primary screen (AID 588726).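 Further: 0% = vehicle and 100% = reference inhibitor.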 The settings on record: purified M. tuberculosis FBA, fluorescence read-out, at 1 µM, stronger effect = higher value.
Chain of Fructose-bisphosphate aldolase (Mycobacterium tuberculosis (strain ATCC 25618 / H37Rv)) (P9WQA3 whole entry, looked up): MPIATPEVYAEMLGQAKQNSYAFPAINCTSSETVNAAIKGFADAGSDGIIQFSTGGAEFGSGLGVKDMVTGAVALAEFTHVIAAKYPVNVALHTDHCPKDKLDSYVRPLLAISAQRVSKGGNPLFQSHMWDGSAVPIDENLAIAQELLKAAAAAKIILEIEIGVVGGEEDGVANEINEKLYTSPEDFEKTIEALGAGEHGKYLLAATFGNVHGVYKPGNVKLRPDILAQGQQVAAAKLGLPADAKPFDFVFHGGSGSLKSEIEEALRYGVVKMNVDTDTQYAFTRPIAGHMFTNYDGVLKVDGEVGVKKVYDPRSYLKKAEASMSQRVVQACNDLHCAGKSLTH
As to `COc1cc2c(cc1OC)C(Nc1ccc(S(N)(=O)=O)cc1)=NC(C)(C)C2`, the inhibition was 0.94% (inactive).

Consider `O=C(C1CCCO1)N1CCC(c2nc3ccccc3[nH]2)CC1` (stereo unspecified), for which the inhibition was -0.87% (inactive).

With `N#Cc1c(N)nc2c(c1N)CC(C(F)(F)F)O2` (stereo unspecified), the inhibition is 0.26% (inactive).

For `Cc1cc(C(=O)CC#N)c(C)n1-c1c(C)n(C)n(-c2ccccc2)c1=O`, the inhibition is 2.39% (inactive).

As for `O=c1[nH]oc(O)c1-c1ncc(C(F)(F)F)cc1Cl`, the inhibition is 0.86% (inactive).

With `c1ccc(-c2cc(N3CCCCC3)c3ccccc3n2)cc1`, the inhibition was 0.14% (inactive).

For `COc1ccccc1CNC(=O)C1CCN(C(=O)[C@@H]2Cc3ccccc3CN2)CC1`, the inhibition is -1.63% (inactive).

For the molecule `CCc1ccc(OCC(=O)OC(C)C(=O)NC2CC2)cc1` (stereo unspecified), the inhibition was -0.68% (inactive).

As for `CCc1cc(=O)oc2cc(C)cc(OC(C)C(=O)O)c12` (stereo unspecified), the inhibition was 176% (active).

For the molecule `Cc1nnc(NC(=O)CSc2nccn2-c2cccc(C)c2C)s1`, the inhibition is 1.13% (inactive).

With `CC(C)N1CCC(NC(=O)Nc2ccccc2)CC1`, the inhibition was 0% (inactive).

Take `Cc1cc(=O)oc2cc(NC(=O)C3CC(=O)N(Cc4ccccc4)C3)ccc12` (stereo unspecified): the inhibition is 68.5% (active).

As for `Cc1cc(C)cc(NC(=O)CCN2C(=O)c3ccccc3C2=O)c1`, the inhibition was 0.74% (inactive).

As to `O=C1c2ccccc2NC(c2ccccn2)N1NS(=O)(=O)c1ccccc1` (stereo unspecified), the inhibition is 11.3% (inactive).

As to `CCOC(=O)[C@H]1[C@H]2COc3ccc(C)cc3[C@@H]2N2C(=O)CN(Cc3ccc(F)cc3)C(=O)[C@@]12C`, the inhibition was 0.55% (inactive).

Consider `NS(=O)(=O)c1cc2c(cc1Cl)NC(C(Cl)Cl)NS2(=O)=O` (stereo unspecified), for which the inhibition was 2.88% (inactive).

Take `C#Cc1ccc(NC(=O)C2(C)CCN2C(=O)Cc2ccc(-c3ccccc3)cc2)cc1` (stereo unspecified): the inhibition is -1.12% (inactive).

As to `O=C(COc1ccccc1Cl)N1CCCCCCC1`, the inhibition was 3.37% (inactive).

As to `CCOC(=O)N1CCN(C(=O)c2ccc3c(c2)N(Cc2ccc(C)cc2)CCS3)CC1`, the inhibition is 7.61% (inactive).

Take `CN(Cc1ccccc1)C(=O)CCNC(=O)Cn1cnc2ccccc2c1=O`: the inhibition is 5.26% (inactive).

In the case of `C[C@H]1CN([C@@H](C)CO)C(=O)c2cc(Br)cnc2O[C@H]1CN(C)S(=O)(=O)c1cccs1`, the inhibition is 27.8% (active).

On to `COC(=O)C1NN=C(C(=O)c2ccc(Br)cc2)C1c1cccc(Br)c1` (stereo unspecified), for which the inhibition was -2.34% (inactive).

On to `c1ccc(Cc2c(-c3ccco3)nc3c4ccccc4ccn23)cc1`, for which the inhibition was 33.2% (active).

Regarding `Clc1ccc(-c2nc3ccccn3c2CN2CCSCC2)cc1`, the inhibition was 0.24% (inactive).

For the molecule `Cc1nonc1C1CCCN1C(=O)c1cc(COc2cccc(C(F)(F)F)c2)on1` (stereo unspecified), the inhibition is -1.66% (inactive).

Take `Cc1cc(C)c2c(Cn3ccnc3)cc(=O)oc2c1`: the inhibition was 0% (inactive).

For `Nc1c(-c2ccc(F)cc2)cnc2ncnn12`, the inhibition was 1.26% (inactive).

Regarding `O=S(=O)(c1ccc(F)cc1)N1CCN(C(=S)NC2CCCC2)CC1`, the inhibition is 0.47% (inactive).

With `CCc1c(C)nc2c(OC)cccc2c1Cl`, the inhibition is 6.78% (inactive).

Take `CCN(c1cccc(C)c1)S(=O)(=O)c1ccc(-c2coc(C)n2)cc1`: the inhibition was 3.59% (inactive).

As to `CCOc1ccccc1C1CC(c2ccc(Cl)cc2)Nc2nc(N)nn21` (stereo unspecified), the inhibition was 4.25% (inactive).

Consider `Cn1nc(C(C)(C)C)c([N+](=O)[O-])c1C(N)=O`, for which the inhibition is 1.86% (inactive).

As to `CNc1nccc(-c2ccc(Cl)cc2)c1C#N`, the inhibition is 30.5% (active).

On to `COc1ccc(CC(NC(C)=O)C(=O)N2CCN(C(=O)Nc3cccc(Cl)c3)CC2)cc1OC` (stereo unspecified), for which the inhibition was 1.24% (inactive).

In the case of `CCN1CCN(C(=O)Cn2nc(C)n3c(cc4c(OC)cccc43)c2=O)CC1`, the inhibition is 195% (active).

Turning to `COc1cccc(CN2CCC(C(=O)NC(c3ccc4c(c3)OCO4)c3ccccn3)CC2)c1` (stereo unspecified), the inhibition is 0.6% (inactive).

With `CCc1cc(=O)oc2cc(C)cc(OCC(=O)N3CCC[C@@H]3C(=O)O)c12`, the inhibition was 106% (active).

Regarding `Cc1ccc(-c2nnc(-n3nnc4ccccc43)c3ccccc23)cc1`, the inhibition is -0.52% (inactive).

Turning to `Cc1ccc(S(=O)(=O)Nc2nc(N)n(-c3ccccc3)n2)cc1`, the inhibition is -1.75% (inactive).

With `CCCC/C=C/c1cccc2nncn12`, the inhibition was 27.5% (active).

`COc1ccc2c(c1)CCc1c(C(=O)N3CCCC3)noc1-2`: the inhibition is 0.6% (inactive).

Consider `Cc1ccc(NC(=O)CN(C)C(=O)COC(=O)C(C)(C)Oc2ccc(Cl)cc2)cc1`, for which the inhibition is 2.5% (inactive).

As for `COc1cccc(NC(=O)COc2cc(C)cc3oc(=O)cc(C)c23)c1`, the inhibition was 7.86% (inactive).

For the molecule `COc1ccc(-c2oc3ncnc(NCCCO)c3c2-c2ccc(OC)cc2)cc1`, the inhibition was 58.3% (active).

Consider `Cc1ccc(S(=O)(=O)NCc2nc3ccccc3c(=O)n2N)cc1`, for which the inhibition is 0.87% (inactive).

On to `C=CCn1c(CCNC(=O)c2cccs2)n[nH]c1=S`, for which the inhibition was 0.26% (inactive).

As for `CCOc1ccc(NC(=O)COc2ccc(C(=O)NC3CCCc4ccccc43)cc2OC)cc1` (stereo unspecified), the inhibition was 3.93% (inactive).

For the molecule `N#CCSc1nn(-c2ccc(F)cc2)c(=S)s1`, the inhibition is 2.99% (inactive).

On to `CC(C)Cc1ccc(-c2cc3nc(NCc4cccc(Cl)c4)ccn3n2)cc1`, for which the inhibition is 14.9% (inactive).

For the molecule `CC(=O)Nc1ccc(Nc2ncnc3c2nnn3Cc2ccccc2Cl)cc1`, the inhibition was 2.68% (inactive).

With `COc1ccc(OC)c(CN2C(=O)CCC2(C)C(=O)NC2CCCCCC2)c1` (stereo unspecified), the inhibition was -0.66% (inactive).

In the case of `Cc1ccc(OCC(=O)NC(C)c2ccccc2)c([N+](=O)[O-])n1` (stereo unspecified), the inhibition is -3.72% (inactive).

For `O=C1c2ccccc2NC(c2ccccc2O)N1NS(=O)(=O)c1ccccc1` (stereo unspecified), the inhibition was 7.05% (inactive).

Take `COc1ccc(NC(=O)C2Cc3c(-c4ccc(Cl)cc4)ccnc3O2)cc1` (stereo unspecified): the inhibition is -1.52% (inactive).

As for `CCN(CC(=O)Nc1cc(Cl)ccc1C)C(=O)CSCc1ccccc1`, the inhibition was 1.52% (inactive).

In the case of `O=C1COc2ccc(NC(=O)N3CCN(c4ccc(F)cc4)CC3)cc2N1`, the inhibition was 1.24% (inactive).

Take `Cc1ccc(S(=O)(=O)N2CC(=O)Nc3ccccc32)cc1C`: the inhibition was -0.25% (inactive).

In the case of `COc1ccccc1C(=O)COC(=O)CNS(=O)(=O)c1ccc(NC(C)=O)cc1`, the inhibition is 0.46% (inactive).

As to `Cc1nc(COc2cc3oc(=O)cc(C)c3cc2Cl)cs1`, the inhibition was 27.6% (active).

For the molecule `Cc1ccc(S(=O)(=O)N(CCCN(C)C)Cc2ccc3c(c2)OCO3)cc1`, the inhibition is 1.83% (inactive).

As to `COc1ccc(CCN2CC(C(=O)OCC(=O)NCc3ccccc3Cl)CC2=O)cc1OC` (stereo unspecified), the inhibition is -0.32% (inactive).

As to `O=S(=O)(c1cccc(C(F)(F)F)c1)N1c2ccccc2-n2cccc2C1c1cccnc1` (stereo unspecified), the inhibition is -0.16% (inactive).

In the case of `COc1ccc(S(=O)(=O)N2CCOC2CNC(=O)C(=O)NCc2ccc(F)cc2)cc1` (stereo unspecified), the inhibition was -0.16% (inactive).

For `C=Cn1c(C(=O)O)ccc1-c1ccc(OC)cc1`, the inhibition is 1.98% (inactive).

In the case of `CN1C(C(=O)NCC2CC2)CC2Cn3c(nc4ccccc43)C21` (stereo unspecified), the inhibition was -0.07% (inactive).

Turning to `CC(=O)Nc1ccc(S(=O)(=O)N2CCC(C(=O)N[C@@H](Cc3ccccc3)C(=O)O)CC2)cc1`, the inhibition was 7.63% (inactive).

Consider `COc1ccc(-n2c(SCC(=O)Nc3ccc4c(c3)OCO4)nnc2C(C)N2CCCCC2)cc1` (stereo unspecified), for which the inhibition is 0.95% (inactive).

`O=C(OCCO)c1cc(Cl)c(C(=O)OCCO)cc1Cl`: the inhibition was -2.53% (inactive).

Consider `COC(=O)CN1C(=O)[C@H]2[C@@H](/C=C/c3ccccc3)N3C(=O)CN(CC4CC4)C(=O)[C@@]3(Cc3ccccc3)[C@H]2C1=O`, for which the inhibition was 5.08% (inactive).

Regarding `COC(=O)COc1ccc2c(=O)c(Oc3ccccc3Br)coc2c1`, the inhibition was -0.49% (inactive).

Regarding `CN(C)CCCO/N=C(\c1ccccc1)c1ccncc1`, the inhibition is -1.04% (inactive).

Consider `C[C@@H](C(=O)Nc1ccc2ccccc2c1)[C@@H]1C[C@@]1(C)[C@@H](NC(=O)c1cccnc1)c1ccccc1`, for which the inhibition is -0.2% (inactive).

As to `Cc1ccc(Cn2c(C)nc3c(c2=O)c2nc4ccccc4nc2n3Cc2ccco2)cc1`, the inhibition was 47.6% (active).

Regarding `CC(=O)Nc1ccc(S(=O)(=O)NCC(=O)OCc2cc(=O)oc3ccc4ccccc4c23)cc1`, the inhibition was 124% (active).

`Cc1cc(C(=O)OCC(=O)NCc2ccco2)c(C)n1-c1ccccc1`: the inhibition is -0.83% (inactive).

`COc1ccc(CNC(=O)c2ccc(NS(=O)(=O)c3ccc4[nH]c(=O)[nH]c4c3)cc2)cc1OC`: the inhibition is -1.09% (inactive).

Turning to `Cc1ccc2nc(NCCCNC(=O)c3cnccn3)c(C#N)cc2c1`, the inhibition was 22.9% (inactive).

For the molecule `COc1ccc(-c2nc3cc(C)ccn3c2NC2CCCCC2)cc1SC1CCCCC1`, the inhibition was 27.2% (active).

Regarding `CCOCCCNC(=O)c1c[nH]c2cc(C)ccc2c1=O`, the inhibition was 4.52% (inactive).

In the case of `CN(CCc1ccccn1)S(=O)(=O)c1ccc2c3c(cccc13)C(=O)N2`, the inhibition is 50.8% (active).

As to `O=C(COc1ccc(Cl)cc1)NCc1nnc(SCC(=O)NCC2CCCO2)o1` (stereo unspecified), the inhibition was 5.04% (inactive).

Regarding `Cc1occc(=O)c1OCc1c(Cl)cccc1Cl`, the inhibition is 2.61% (inactive).

Regarding `COc1ccc(/C=C/C(=O)NC(=S)NN2CCCCC2c2cccnc2)cc1` (stereo unspecified), the inhibition was 1.24% (inactive).

Turning to `COc1ccccc1C(=O)Nc1cccc(C(=O)N2CCOCC2)c1`, the inhibition was 3.07% (inactive).

In the case of `Cc1nc(N2CCOCC2)c2c(C)c(C(=O)Nc3ccc(C(F)(F)F)cc3)sc2n1`, the inhibition is 2.82% (inactive).

Turning to `Cc1cccc2c1-c1sc(C(=O)NCCCN3CCc4ccccc4C3)cc1CO2`, the inhibition is 90.4% (active).

For the molecule `COCCNc1ncnc2c1ncn2[C@H]1CN(Cc2ccc(OC)cc2)C[C@@H](CO)O1`, the inhibition is 1.53% (inactive).

Regarding `Cc1ccc(S(=O)(=O)N2CCN(C(=O)Cc3sc(C)nc3-c3ccc(F)cc3)CC2)c(C)c1`, the inhibition was -0.33% (inactive).

For the molecule `Cc1nn2c(c1-c1ccccc1)N=C(c1ccco1)CC2c1ccccc1` (stereo unspecified), the inhibition is -3.5% (inactive).

Consider `CC(C)(C)N1CC(c2nc3ccccc3n2Cc2ccc(F)cc2)CC1=O` (stereo unspecified), for which the inhibition was -9.37% (inactive).

With `COc1ccc(Cc2nnnn2CC(=O)O)cc1`, the inhibition is 0.07% (inactive).

(Values after PubChem BioAssay AID588726 (The Scripps Research Institute Molecular Screening Center, 2011).)
